The record followed here is PubChem BioAssay (Tox21).

Where “and” joins values, the source holds several entries; their conditions need not be identical. Identical values can stand only once. Results filed as inconclusive are left out. Some structures have more than one record in an assay (separate samples or runs), and their calls can disagree. Calls of active or inactive are those of the source. Unless noted, calls come from the whole dose curve.

The nature of experiment [1]: Nuclear factor erythroid 2-related factor 2/antioxidant responsive element (Nrf2/ARE) small molecule agonists: qHTS cell viability counter screen in human keratinocytes (AID 1919968; active = well fitted curve in the direction sought with a large enough effect in the repeat runs; an effect the other way counts as inactive or inconclusive; note: nearly all actives have a fitted effect of over 55% in size; note: potency is the fitted concentration of half-maximal effect). The procedure, abridged: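 KeratinoSens cells (HaCaT keratinocytes stably carrying an ARE-luciferase reporter) were seeded at 1,500 cells/well and rested 5 h at 37 C/5% CO2. They were then exposed to compounds in DMSO for 23 h. Viability was read by CellTiter-Fluor fluorescence after 1 h.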

The nature of experiment [2]: Nuclear factor erythroid 2-related factor 2/antioxidant responsive element (Nrf2/ARE) small molecule agonists: luciferase reporter gene qHTS assay in human keratinocytes (AID 1919969). Note: nearly all actives have a fitted effect of over 35% in size. Note: potency is the fitted concentration of half-maximal effect.
A short description of experiment [3]: p53 small molecule agonists, cell-based qHTS assay with human liver microsomes (AID 1963577). In outline: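 p53RE-bla cells, 4,000/well, compound added after 5 h, with human liver microsomes 0.5 mg/mL and NADPH 0.5 mg/mL final; 16 h at 37 C, then LiveBLAzer 2 h RT, fluorescence.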
(In general: In qHTS, concentration-response curves come from the screen itself.)

A short description of experiment [4]: p53 small molecule agonists, cell-based qHTS assay with rat liver microsomes (AID 1963578). In outline:
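p53RE-bla cells, 4,000/well, pre-incubated 5 h, then given compounds plus rat liver microsomes (0.5 mg/mL final) and NADPH (0.5 mg/mL final). Incubation 16 h at 37 C; beta-lactamase reporter read by LiveBLAzer fluorescence after 2 h at room temperature.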

The nature of experiment [5]: p53 small molecule agonists, cell-based qHTS assay with human liver microsomes: qHTS cell viability counter screen (AID 1963579). Note: nearly all actives have a fitted effect of over 45% in size. Note: potency is the fitted concentration of half-maximal effect. In outline: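 p53RE-bla cells, 4,000/well, dosed 5 hours after plating, with human liver microsomes (0.5 mg/mL final) plus NADPH (0.5 mg/mL final), 16 hours at 37 C. Viability read as CellTiter-Glo luminescence after 30 min at room temperature.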

A short description of experiment [6]: p53 small molecule agonists, cell-based qHTS assay with rat liver microsomes: qHTS cell viability counter screen (AID 1963580). Note: nearly all actives have a fitted effect of over 45% in size. In outline:
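p53RE-bla HCT-116 cells were exposed 16 h at 37 C to compounds with rat liver microsomes (0.5 mg/mL) and NADPH (0.5 mg/mL). Viability was measured in the same wells as ATP content by CellTiter-Glo luminescence.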

The nature of experiment [7]: p53 small molecule agonists, cell-based qHTS assay (AID 1963582; active = well fitted activation curve with a large enough effect in the signal ratio in the repeat runs, not every such curve was filed as active; the % refers to the signal ratio). The procedure, abridged:
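p53RE-bla beta-lactamase reporter cells rested 5 h at 37 C/5% CO2, then received compounds in DMSO by pin transfer and were incubated 16 h at 37 C. LiveBLAzer B/G FRET substrate was loaded for 2 h at room temperature before fluorescence reading.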

The target in experiment [8] is 5-hydroxytryptamine receptor 2A (Homo sapiens) (UniProt P28223). The experiment is described as follows: 5-hydroxytryptamine receptor 2A (HTR2A) small molecule antagonists, cell-based qHTS assay (AID 1963586). Note: nearly all actives have a fitted effect of over 45% in size. The procedure, abridged: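 Antagonist-mode intracellular calcium assay: DOI (4 nM) added after 5 min compound pre-incubation at room temperature to dye-loaded HTR2A-CHO cells. Fluorescence followed for 3 min, sampled every second.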
Chain of 5-hydroxytryptamine receptor 2A (Homo sapiens) (P28223 whole entry, looked up): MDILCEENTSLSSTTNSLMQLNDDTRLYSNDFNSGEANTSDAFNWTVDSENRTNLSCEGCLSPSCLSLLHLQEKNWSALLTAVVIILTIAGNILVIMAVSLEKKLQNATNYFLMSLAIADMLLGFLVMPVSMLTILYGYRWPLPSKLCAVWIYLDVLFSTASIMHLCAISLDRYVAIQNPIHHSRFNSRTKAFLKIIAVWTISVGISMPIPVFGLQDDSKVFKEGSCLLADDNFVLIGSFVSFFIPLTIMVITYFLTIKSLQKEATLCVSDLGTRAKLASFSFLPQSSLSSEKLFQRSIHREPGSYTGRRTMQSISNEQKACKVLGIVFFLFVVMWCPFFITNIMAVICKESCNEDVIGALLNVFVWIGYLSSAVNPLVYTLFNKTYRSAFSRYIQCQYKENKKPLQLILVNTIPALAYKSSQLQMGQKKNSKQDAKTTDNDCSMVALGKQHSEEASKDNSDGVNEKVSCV

The target is the same in experiment [9]. As to the kind of experiment: 5-hydroxytryptamine receptor 2A (HTR2A) small molecule agonists, cell-based qHTS assay (AID 1963587). Note: nearly all actives have a fitted effect of over 30% in size. In outline: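 CHO cells stably expressing human HTR2A, plated 18 h, loaded with calcium dye 1 h at 37 C. Agonist mode: compounds added and intracellular calcium fluorescence recorded kinetically for 2 min at 1 sec intervals.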

Experiment [10] deals with Muscarinic acetylcholine receptor M1 (Homo sapiens) (UniProt P11229). As to the kind of experiment: Cholinergic receptor muscarinic 1 (CHRM1) small molecule agonists, cell-based qHTS assay (AID 1963589). Note: nearly all actives have a fitted effect of over 35% in size. In outline: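 CHO cells stably expressing human CHRM1, seeded 18 h at 37 C/5% CO2, dye-loaded 1 h at 37 C, then given compound in agonist mode; intracellular calcium fluorescence read kinetically at 1 s intervals. Fifteen concentrations, three independent runs.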
Chain of Muscarinic acetylcholine receptor M1 (Homo sapiens) (P11229 whole entry, looked up): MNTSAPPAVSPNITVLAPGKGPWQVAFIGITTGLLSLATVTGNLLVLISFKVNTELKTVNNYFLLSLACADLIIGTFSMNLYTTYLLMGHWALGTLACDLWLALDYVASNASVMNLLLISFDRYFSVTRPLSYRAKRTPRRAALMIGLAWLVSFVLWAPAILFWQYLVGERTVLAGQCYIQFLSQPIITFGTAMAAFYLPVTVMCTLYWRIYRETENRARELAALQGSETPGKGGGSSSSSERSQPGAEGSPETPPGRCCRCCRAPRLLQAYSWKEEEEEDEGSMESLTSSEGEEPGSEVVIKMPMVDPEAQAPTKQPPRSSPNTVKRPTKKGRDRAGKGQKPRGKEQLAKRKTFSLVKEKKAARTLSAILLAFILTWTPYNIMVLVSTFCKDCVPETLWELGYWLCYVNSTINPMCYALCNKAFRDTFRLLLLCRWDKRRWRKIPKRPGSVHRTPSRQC

A short description of experiment [11]: cAMP Responsive Elements (CRE) small molecule agonists, cell-based qHTS assay (AID 1963590). In outline: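 CRE-bla HEK 293T cells in DMEM with 10% dialyzed FBS, NEAA, pyruvate and 25 mM HEPES were plated 18 h at 37 C/5% CO2, then exposed to compounds in DMSO for 3 h before LiveBLAzer B/G FRET substrate addition.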
Experiment [12] in a line: cAMP Responsive Elements (CRE) small molecule antagonists, cell-based qHTS assay (AID 1963591; active = well fitted inhibition curve with a large enough effect in the signal ratio in the repeat runs, not every such curve was filed as active; the % refers to the signal ratio). The procedure, abridged: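 CRE-bla HEK293T cells were plated 18 h at 37 °C/5% CO2, pinned with compound in DMSO, then stimulated with NKH477 at 0.25 uM final for 3 h. LiveBLAzer B/G FRET substrate was added and plates incubated 2 h at room temperature.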
Experiment [13] deals with Beta-2 adrenergic receptor (Homo sapiens) (UniProt P07550). The experiment is described as follows: Adrenergic beta2 receptor (ADRB2) small molecule antagonists, cell-based qHTS assay (AID 1963592). Note: series mostly up to about 92 µM; nearly all actives have a fitted effect of over 50% in size. The procedure, abridged: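 Cells (CHO, stable ADRB2 overexpression) incubated 18-20hr at 37C; compounds added from DMSO; agonist mix (1nM isoproterenol, 100uM IBMX, 25uM Ro-20-1724) added; 0.5hr RT; d2-cAMP and anti-cAMP-cryptate added; 1hr RT; 665/615 nm read.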
Chain of Beta-2 adrenergic receptor (Homo sapiens) (P07550 whole entry, looked up): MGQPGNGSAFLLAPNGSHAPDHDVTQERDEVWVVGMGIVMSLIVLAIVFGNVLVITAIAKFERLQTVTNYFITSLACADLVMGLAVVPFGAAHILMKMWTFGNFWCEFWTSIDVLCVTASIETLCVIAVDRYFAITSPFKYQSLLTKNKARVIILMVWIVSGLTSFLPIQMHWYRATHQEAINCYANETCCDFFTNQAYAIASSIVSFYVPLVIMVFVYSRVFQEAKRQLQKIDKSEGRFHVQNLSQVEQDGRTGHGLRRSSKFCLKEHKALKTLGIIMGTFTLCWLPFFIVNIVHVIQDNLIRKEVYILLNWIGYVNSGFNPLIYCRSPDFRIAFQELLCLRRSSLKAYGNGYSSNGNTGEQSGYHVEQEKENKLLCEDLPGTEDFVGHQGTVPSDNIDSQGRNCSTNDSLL

For experiment [14] the target is unchanged. As to the kind of experiment: Adrenergic beta2 receptor (ADRB2) small molecule agonists, cell-based qHTS assay (AID 1963593).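 Note: CHO cells stably overexpressing human ADRB2.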 In outline: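 CHO cells stably over-expressing ADRB2 were plated overnight at 37C, then dosed with compounds plus a stimulation mix containing 100uM IBMX and 25uM Ro-20-1724 for 0.5hr at room temperature. cAMP was measured by HTRF competition, 1hr.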

The target in experiment [15] is D(2) dopamine receptor (Homo sapiens) (UniProt P14416). The experiment is described as follows: Dopamine D2 receptor (DRD2) small molecule agonists, cell-based qHTS assay (AID 1963594). Note: nearly all actives have a fitted effect of over 35% in size. In outline:
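HEK293 cells stably expressing human DRD2, pre-treated with PDE inhibitor Ro20-1724 (0.1 mM final) and compound 10 min at room temperature, then stimulated with NKH477 (200nM […]) for 30 min. cAMP read by HTRF (665/620 nm).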

Experiment [16] has the same target. As to the kind of experiment: Dopamine D2 receptor (DRD2) small molecule antagonists, cell-based qHTS assay (AID 1963595; active = well fitted inhibition curve with a large enough effect in the signal ratio in the repeat runs, with a control signal flat; the % refers to the signal ratio). The procedure, abridged: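 Human DRD2 antagonist qHTS measuring cAMP by HTRF. The cells are exposed to compound for 10 min, then to NKH477 (200 nM) and quinpirole (12 nM) for 30 min at RT, with Ro20-1724 (0.1 mM) present throughout.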
Experiment [17] in a line: G protein-coupled receptor (GPCR) small molecule agonists, calcium flux assay: HEK293 wild type cell line counter screen (AID 1920065). In outline:
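Cells were plated and cultured 18 h at 37 C/5% CO2, then loaded with calcium dye for 1 h at 37 C. Compounds in DMSO were pin-transferred in agonist mode, and fluorescence (Ex/Em 480/540) was read kinetically for 3 min at 1 s intervals.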
In general terms: A change in cytosolic calcium serves as a functional read-out for many receptors and channels.

A short description of experiment [18]: p53 small molecule agonists, cell-based qHTS assay: qHTS cell viability counter screen (AID 1963581). Note: nearly all actives have a fitted effect of over 45% in size. Note: potency is the fitted concentration of half-maximal effect. The procedure, abridged: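 p53RE-bla HCT-116 cells were exposed to compounds for 16 h at 37 C; after the beta-lactamase FRET read in the same wells, CellTiter-Glo was added and luminescence (intracellular ATP) read after 30 min at room temperature.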
In experiment [19] the target is Muscarinic acetylcholine receptor M1 (Homo sapiens) (UniProt P11229). The experiment is described as follows: Cholinergic receptor muscarinic 1 (CHRM1) small molecule antagonists, cell-based qHTS assay (AID 1963588). Note: nearly all actives have a fitted effect of over 40% in size. In outline:
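CHRM1-CHO calcium-flux assay, antagonist mode. Cells were seeded 18 h, dye-loaded 1 h at 37 C and given compound for 5 min at RT, then acetylcholine was added at 50nM. FDSS fluorescence was read 3 min; 15 concentrations, three runs.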

Experiment [20] concerns the target KiSS-1 receptor (Homo sapiens) (UniProt Q969F8). As to the kind of experiment: Human kisspeptin (KISS1R) small molecule agonists, calcium flux assay in KISS1R-HEK293 cells (AID 1920064; active = well fitted curve in the direction sought with a large enough effect in the repeat runs; an effect the other way counts as inactive or inconclusive). In outline:
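HEK293 cells stably expressing human KISS1R were plated 18 h at 37 °C, loaded with calcium dye for 1 h at 37 °C, then given compound by pin tool. Fluorescence (Ex/Em 480/540) was read kinetically for 3 min.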

Chain of D(2) dopamine receptor (Homo sapiens) (P14416 whole entry, looked up): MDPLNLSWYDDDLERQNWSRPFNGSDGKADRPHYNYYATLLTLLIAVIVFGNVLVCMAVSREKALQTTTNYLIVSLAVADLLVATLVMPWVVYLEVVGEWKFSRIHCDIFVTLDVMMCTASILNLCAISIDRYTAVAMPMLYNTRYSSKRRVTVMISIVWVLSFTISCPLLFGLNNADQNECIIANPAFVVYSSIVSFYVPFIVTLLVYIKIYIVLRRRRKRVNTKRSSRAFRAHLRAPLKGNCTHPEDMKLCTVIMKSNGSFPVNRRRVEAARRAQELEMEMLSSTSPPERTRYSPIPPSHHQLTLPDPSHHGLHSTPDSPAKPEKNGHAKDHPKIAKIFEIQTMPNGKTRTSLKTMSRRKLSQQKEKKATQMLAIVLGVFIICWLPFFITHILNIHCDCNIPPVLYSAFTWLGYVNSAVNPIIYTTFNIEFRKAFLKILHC
Chain of KiSS-1 receptor (Homo sapiens) (Q969F8 whole entry, looked up): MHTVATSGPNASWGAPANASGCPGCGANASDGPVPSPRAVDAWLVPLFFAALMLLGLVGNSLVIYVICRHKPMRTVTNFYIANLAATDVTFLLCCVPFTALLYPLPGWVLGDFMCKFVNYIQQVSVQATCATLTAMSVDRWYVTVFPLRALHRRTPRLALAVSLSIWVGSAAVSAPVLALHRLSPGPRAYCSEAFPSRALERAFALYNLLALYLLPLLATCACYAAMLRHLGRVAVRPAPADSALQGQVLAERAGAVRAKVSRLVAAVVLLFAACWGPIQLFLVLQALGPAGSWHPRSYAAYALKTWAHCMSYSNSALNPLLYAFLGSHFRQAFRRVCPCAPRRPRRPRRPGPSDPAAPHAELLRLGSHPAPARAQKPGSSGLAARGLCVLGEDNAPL

For `CC(O)COc1ccccc1` (stereo unspecified), the Potency result in [1], in experiment [2], in experiment [3], in [4], in experiment [5] and in experiment [6] was “inactive” throughout. For the same compound, the Potency result in experiment [7], in [8], in experiment [9], in experiment [10], in experiment [11] and in experiment [12] was “inactive” each time. The Potency result in experiment [13], in [14], in experiment [15] and in experiment [16] was “inactive” throughout.

Turning to `NCCN`, the Potency result in experiment [1], in experiment [2], in experiment [17], in experiment [3], in experiment [4] and in experiment [5] was “inactive” each time. For the same compound, the Potency entry in [18], in [7], in experiment [8], in experiment [9], in experiment [19] and in experiment [10] was “inactive” each time. The Potency entry in experiment [11], in experiment [12], in experiment [13], in [14], in experiment [15] and in experiment [16] was “inactive” in each case.

Turning to `O=C(O)CCCCC1CCSS1` (stereo unspecified), the Potency entry in experiment [1], in experiment [17], in experiment [3], in experiment [4], in [5] and in [6] was “inactive” throughout. The Potency entry in experiment [18], in experiment [7], in experiment [11], in experiment [13], in experiment [14] and in experiment [15] was “inactive” in each case. Moreover, the Potency entry in experiment [16] was “inactive”. The Potency in experiment [2] is 5.44 µM (active) and inactive.

Regarding `Cc1ccc(C)c(OCCCC(C)(C)C(=O)O)c1`, the Potency entry in experiment [1], in experiment [2], in experiment [17], in experiment [5], in [12] and in experiment [13] was “inactive” each time. For the same compound, the Potency result in experiment [14], in experiment [15] and in experiment [16] was “inactive” each time.

`COc1cc(NC(=O)CC(C)=O)c(OC)cc1Cl`: the Potency entry in [1], in [2], in experiment [17], in experiment [3], in [5] and in [6] was “inactive” each time. For the same compound, the Potency result in experiment [18], in experiment [7], in experiment [8], in experiment [9], in experiment [19] and in experiment [10] was “inactive” in each case. For the same compound, the Potency entry in [13], in experiment [15] and in [16] was “inactive” throughout.

Regarding `CCCCCCCCCCCCc1ccccc1O`, the Potency in experiment [1] was 21.4 µM (active) and 24.3 µM (active); in [5] it was 18 µM (active) and 20.4 µM (active); in [18], 14.3 µM (active) and 18.2 µM (active). Also, the Potency result in [2], in experiment [17], in experiment [3], in experiment [4], in experiment [6] and in experiment [8] was “inactive” in each case. In addition, the Potency entry in experiment [19], in experiment [10], in experiment [15] and in [16] was “inactive” each time.

Turning to `Cc1cccc(C(=O)O)c1`, the Potency entry in [1], in experiment [2], in experiment [20], in [17], in [3] and in experiment [4] was “inactive” in each case. For the same compound, the Potency result in experiment [5], in experiment [6], in experiment [18], in [7], in experiment [8] and in experiment [9] was “inactive” in each case. The Potency entry in experiment [19], in experiment [10], in [11], in experiment [12], in experiment [13] and in experiment [14] was “inactive” each time. Besides, the Potency result in experiment [15] and in experiment [16] was “inactive” each time.

`O=C(O)C1=NN(c2ccc(S(=O)(=O)O)cc2)C(=O)C1`: the Potency entry in [1], in [2], in experiment [3], in experiment [4], in experiment [5] and in experiment [18] was “inactive” each time. Also, the Potency result in experiment [7], in experiment [8], in experiment [9], in [19], in experiment [10] and in [12] was “inactive” each time. For the same compound, the Potency result in experiment [13], in experiment [14], in [15] and in experiment [16] was “inactive” each time.
